Results on 22 compounds are retold here after PubChem BioAssay (EPA / NIEHS).

What all share (details): mRNA level, 48 h; actives raise or lower the signal
Read-out in experiment [1]: NAD(P)H dehydrogenase [quinone] 1 (NQO1), NQO1 (gene 1728)
The experiment can be described thus: LTEA_HepaRG_NQO1: Life Technologies and Expression Analysis (LTEA) Assay for NAD(P)H dehydrogenase [quinone] 1 (NQO1) using HepaRG (AID 2283526). In a few lines: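 Differentiated human HepaRG cells in serum-free induction medium, dosed in duplicate for 48 h at 8 half-log concentrations up to 100 uM in 0.5% DMSO. NQO1 mRNA by qRT-PCR normalized to ACTB, GAPDH, POLR2A; bidirectional fit versus DMSO baseline.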

Read-out in experiment [2]: Nuclear factor erythroid 2-related factor 2 (Homo sapiens) (UniProt Q16236)
The experiment can be described thus: LTEA_HepaRG_NFE2L2: Life Technologies and Expression Analysis (LTEA) Assay for Nuclear factor erythroid 2-related factor 2 (NFE2L2) Transcription Factor using HepaRG (AID 2283527).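 For outcome: TaqMan qRT-PCR transcript level normalised to ACTB GAPDH and POLR2A housekeeping genes.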 In a few lines: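 Transcript level of NFE2L2 is the read-out, measured by microfluidic TaqMan qRT-PCR and normalized to three housekeeping genes. Human HepaRG cultures received test chemical for 48 h at up to 100 uM in half-log steps. Gain or loss of signal is fitted relative to 0.5% DMSO.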

Read-out in experiment [3]: succinate dehydrogenase complex iron sulfur subunit B (SDHB), SDHB (gene 6390)
Kind of experiment: LTEA_HepaRG_SDHB: Life Technologies and Expression Analysis (LTEA) Assay for succinate dehydrogenase complex iron sulfur subunit B (SDHB) using HepaRG (AID 2283528). In a few lines: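 Readout is SDHB transcript level by qRT-PCR, normalised to three housekeeping genes and fitted bidirectionally against 0.5% DMSO vehicle. Human HepaRG cells were treated for 48 h at up to 100 uM.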

Read-out in experiment [4]: Signal transducer and activator of transcription 3 (Homo sapiens) (UniProt P40763)
The experiment can be described thus: LTEA_HepaRG_STAT3: Life Technologies and Expression Analysis (LTEA) Assay for Signal transducer and activator of transcription (STAT3) using HepaRG (AID 2283529). In a few lines:
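Read-out is STAT3 mRNA level by qRT-PCR, normalized to three housekeeping genes, in human HepaRG liver cells treated for 48 h. Concentrations ran from 100 uM downward in half-log steps; curves were fitted for gain or loss relative to 0.5% DMSO.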

Read-out in experiment [5]: solute carrier (SLCO1B1), SLCO1B1 (gene 10599)
The experiment can be described thus: LTEA_HepaRG_SLCO1B1: Life Technologies and Expression Analysis (LTEA) Assay for solute carrier (SLCO1B1) using HepaRG (AID 2283530). In a few lines:
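Gain or loss of SLCO1B1 mRNA is fitted against the 0.5% DMSO vehicle in human HepaRG liver cells treated 48 h at up to 100 uM in half-log steps. Expression comes from qRT-PCR normalized to endogenous controls.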

Read-out in experiment [6]: Transforming Growth Factor (TGFA), TGFA (gene 7039)
Kind of experiment: LTEA_HepaRG_TGFA: Life Technologies and Expression Analysis (LTEA) Assay for Transforming Growth Factor (TGFA) using HepaRG (AID 2283532). In a few lines:
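HepaRG (human liver line), 48 h exposure, 8 conc. half-log down from 100 uM, 0.5% DMSO vehicle, duplicates; serum-free induction medium. TGFA mRNA by TaqMan qRT-PCR, ACTB/GAPDH/POLR2A normalization; gain/loss fit vs DMSO.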

Read-out in experiment [7]: Transforming Growth Factor (TGFB1), TGFB1 (gene 7040)
Kind of experiment: LTEA_HepaRG_TGFB1: Life Technologies and Expression Analysis (LTEA) Assay for Transforming Growth Factor (TGFB1) Transporter using HepaRG (AID 2283533). In a few lines: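 Expression change of TGFB1 in human HepaRG cells is measured after a 48 h chemical exposure, up to 100 uM in 0.5% DMSO vehicle. Curves are fitted in both directions relative to the DMSO baseline.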

Read-out in another experiment: TIMP1, TIMP1 (gene 7076)
The experiment can be described thus: LTEA_HepaRG_TIMP1: Life Technologies and Expression Analysis (LTEA) Assay for TIMP1 using HepaRG (AID 2283534).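 For outcome: TaqMan qRT-PCR signal normalized to ACTB GAPDH and POLR2A housekeeping genes.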 In a few lines:
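We dosed human liver HepaRG cultures for 48 hours with up to 100 uM test chemical and measured TIMP1 expression by qRT-PCR. Activity in either direction is fitted relative to the 0.5% DMSO vehicle.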

Read-out in experiment [8]: sulfotransferase 2A1 (SULT2A1), SULT2A1 (gene 6822)
The experiment can be described thus: LTEA_HepaRG_SULT2A1: Life Technologies and Expression Analysis (LTEA) Assay for sulfotransferase 2A1 (SULT2A1) using HepaRG (AID 2283531). In a few lines:
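Cells were plated and cultured 48 h, switched to serum-free induction medium, then dosed in duplicate for 48 h (8 concentrations, max 100 uM). RNA was isolated and SULT2A1 expression measured by qRT-PCR; gain or loss of signal fitted relative to DMSO.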

Read-out in experiment [9]: Tumor necrosis factor receptor 1 (TNFRSF1A), TNFRSF1A (gene 7132)
The experiment can be described thus: LTEA_HepaRG_TNFRSF1A: Life Technologies and Expression Analysis (LTEA) Assay for Tumor necrosis factor receptor 1 (TNFRSF1A) using HepaRG (AID 2283535). In a few lines: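 Expression of TNFRSF1A in human HepaRG liver cells was measured by qRT-PCR 48 h after chemical dosing (maximum 100 uM). Bidirectional curve fitting used 0.5% DMSO as baseline.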

Calls of active or inactive are those of the source. Rule for the calls: active = hit-call score of the fitted dose curve at least 0.9, where 1 is the maximum; inactive = score below 0.9.

Sequence of Nuclear factor erythroid 2-related factor 2 (Homo sapiens) (Q16236 whole entry, looked up): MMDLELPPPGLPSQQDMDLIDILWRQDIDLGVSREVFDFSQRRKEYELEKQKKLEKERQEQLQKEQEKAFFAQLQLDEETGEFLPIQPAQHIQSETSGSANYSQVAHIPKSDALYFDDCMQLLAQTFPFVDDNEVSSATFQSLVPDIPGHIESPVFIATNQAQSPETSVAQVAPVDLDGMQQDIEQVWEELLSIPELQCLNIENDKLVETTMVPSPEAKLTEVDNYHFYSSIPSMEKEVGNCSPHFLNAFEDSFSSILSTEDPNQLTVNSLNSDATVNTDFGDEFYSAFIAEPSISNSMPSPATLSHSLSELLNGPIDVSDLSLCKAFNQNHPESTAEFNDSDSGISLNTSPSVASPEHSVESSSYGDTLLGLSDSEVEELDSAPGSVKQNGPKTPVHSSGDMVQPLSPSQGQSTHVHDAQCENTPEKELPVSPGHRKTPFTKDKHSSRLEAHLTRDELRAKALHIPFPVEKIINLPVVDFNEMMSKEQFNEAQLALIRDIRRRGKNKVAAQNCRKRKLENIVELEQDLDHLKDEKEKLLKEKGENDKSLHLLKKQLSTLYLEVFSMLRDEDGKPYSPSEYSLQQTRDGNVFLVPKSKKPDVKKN
Sequence of Signal transducer and activator of transcription 3 (Homo sapiens) (P40763 whole entry, looked up): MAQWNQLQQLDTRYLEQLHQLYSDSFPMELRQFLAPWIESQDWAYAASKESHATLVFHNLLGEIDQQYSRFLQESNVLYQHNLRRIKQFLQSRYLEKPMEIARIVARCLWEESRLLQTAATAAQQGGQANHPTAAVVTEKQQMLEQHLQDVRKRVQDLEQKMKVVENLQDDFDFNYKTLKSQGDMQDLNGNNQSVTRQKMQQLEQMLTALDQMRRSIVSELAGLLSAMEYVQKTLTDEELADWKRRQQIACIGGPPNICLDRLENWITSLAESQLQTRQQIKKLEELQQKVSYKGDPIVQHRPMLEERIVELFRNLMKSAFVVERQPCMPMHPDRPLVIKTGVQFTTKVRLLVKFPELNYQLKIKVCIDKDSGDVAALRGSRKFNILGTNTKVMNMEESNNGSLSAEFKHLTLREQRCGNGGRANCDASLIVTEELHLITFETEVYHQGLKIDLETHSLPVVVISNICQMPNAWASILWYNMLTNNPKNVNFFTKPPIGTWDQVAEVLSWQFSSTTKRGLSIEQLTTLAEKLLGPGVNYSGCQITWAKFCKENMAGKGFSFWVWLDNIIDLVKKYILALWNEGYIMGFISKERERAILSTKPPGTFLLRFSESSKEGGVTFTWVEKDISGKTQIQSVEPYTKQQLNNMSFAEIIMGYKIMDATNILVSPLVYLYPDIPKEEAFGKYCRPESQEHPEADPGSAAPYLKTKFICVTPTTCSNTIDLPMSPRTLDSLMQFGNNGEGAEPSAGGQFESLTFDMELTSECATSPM

One may read the AC50 as the concentration at which the activity in the assay is half-maximal. Regarding `O=c1[nH]c2ccc(S(=O)CCN3CCC(Cc4ccc(F)cc4)CC3)cc2o1` (stereo not given), the result in experiment [1], in experiment [2], in [4], in [5], in experiment [6] and in [7] was inactive. For the same compound, the compound was classed as inactive with TIMP1, TIMP1 (gene 7076). For the same compound, the AC50 in experiment [3] was 50 µM (active).

For `CC(C)=CCCC(C)=CC=O`, the compound was classed as inactive in experiment [1], in [2], in [3], in experiment [4], in experiment [8] and in experiment [6]. Also, the outcome was “inactive” in experiment [7] and “inactive” with TIMP1, TIMP1 (gene 7076).

Consider `COc1ccc(-n2nc(C(F)F)cc2-c2ccc(S(C)=O)cc2)cc1` (stereo not given), for which the result in [1], in experiment [2], in [3], in experiment [4], in experiment [5] and in experiment [6] was inactive. For the same compound, the outcome was “inactive” in experiment [7]; “inactive” in the experiment with TIMP1, TIMP1 (gene 7076); “inactive” in experiment [9].

As for `O=C1CCC(N2C(=O)c3ccccc3C2=O)C(=O)N1` (stereo not given), the compound was classed as inactive in experiment [1], in experiment [2], in experiment [3], in experiment [4], in experiment [5] and in experiment [6]. Also, the outcome is “inactive” in experiment [7]; “inactive” with TIMP1, TIMP1 (gene 7076); “inactive” in experiment [9].

As to `COc1cccc(-c2ccc(/C=C\CN3CCCCCC3)cc2Cl)c1`, the outcome in [1] is “inactive”; in experiment [3], “inactive”; in [4], “inactive”; with TIMP1, TIMP1 (gene 7076) it was “inactive”; in experiment [9], “inactive”. For the same compound, the AC50 is 65.7 µM (active) in [2], 74.6 µM (active) in [5], 74.4 µM (active) in experiment [6] and 87.3 µM (active) in experiment [7].

Consider `O=C(CCCCCCCCc1cccnc1)N1CCC(C=C(c2ccccc2)c2ccccc2)CC1`, for which the AC50 in [1] is 80 µM (active); in experiment [2], 24.9 µM (active); in experiment [8], 30.6 µM (active); in experiment [6], 27 µM (active); with TIMP1, TIMP1 (gene 7076), 78.7 µM (active). In addition, the result in experiment [3], in [4] and in experiment [7] was inactive.

For the compound `Oc1ccc2c(c1)-c1ccccc1C2`, the compound was classed as inactive in [1], in experiment [3], in experiment [4], in [8], in experiment [6] and in experiment [7]. The outcome is “inactive” with TIMP1, TIMP1 (gene 7076) and “inactive” in experiment [9]. The AC50 in [2] is 21.4 µM (active).

Consider `Cc1ccc(S(=O)(=O)O)cc1C`, for which the compound was called inactive in [1], in experiment [2], in [3], in experiment [4], in [5] and in experiment [6]. In addition, the outcome in experiment [7] was “inactive”; in the experiment with TIMP1, TIMP1 (gene 7076), “inactive”; in experiment [9], “inactive”.

On to `O=C(NS(=O)(=O)/C=C/c1ccccc1)c1ccc(F)cc1Cl`, for which the call in [1], in experiment [2], in experiment [3], in experiment [4], in [5] and in experiment [6] was inactive. Also, the outcome in experiment [7] is “inactive”; with TIMP1, TIMP1 (gene 7076), “inactive”; in [9], “inactive”.

Regarding `CCOC(=O)COc1ccc2c(c1)CC(NCC(O)c1cccc(Cl)c1)CC2` (stereo not given), the compound was called inactive in [1], in [2], in experiment [3], in experiment [4], in experiment [8] and in experiment [6]. For the same compound, the outcome is “inactive” in experiment [7]; “inactive” with TIMP1, TIMP1 (gene 7076); “inactive” in [9].

For `CC(C)CCCCCCCOC(=O)CCCCC(=O)OCCCCCCCC(C)C`, the call in [1], in [2], in [3], in experiment [4], in experiment [8] and in experiment [6] was inactive. The outcome in experiment [7] is “inactive”; with TIMP1, TIMP1 (gene 7076), “inactive”.

Turning to `CN(C)c1ccc(Cc2ccc(N(C)C)cc2)cc1`, the compound was called inactive in experiment [1], in experiment [2], in experiment [3], in experiment [4], in [5] and in [6]. Moreover, the outcome in experiment [7] is “inactive”; with TIMP1, TIMP1 (gene 7076) it was “inactive”.

Take `CC/C(=C\C(=N/O)C(N)=O)C(C)[N+](=O)[O-]` (stereo not given): the compound was called inactive in experiment [1], in [2], in experiment [3], in [4], in [8] and in [6]. Moreover, the outcome in experiment [7] is “inactive”; with TIMP1, TIMP1 (gene 7076), “inactive”; in experiment [9], “inactive”.

In the case of `CC(O)CN(CCN(CC(C)O)CC(C)O)CC(C)O` (stereo not given), the compound was classed as inactive in experiment [1], in [3], in experiment [4], in experiment [5], in experiment [6] and in experiment [7]. Moreover, the outcome with TIMP1, TIMP1 (gene 7076) was “inactive”; in [9] it was “inactive”. The AC50 in experiment [2] is 12.6 µM (active).

`CCCCCCCCCCCCc1ccccc1`: the compound was called inactive in experiment [1], in [2], in [3], in experiment [4], in experiment [8] and in [6]. The outcome is “inactive” in [7]; “inactive” with TIMP1, TIMP1 (gene 7076); “inactive” in experiment [9].

Regarding `CN(C)c1ccc(N=NS(=O)(=O)O)cc1`, the call in experiment [1], in experiment [2], in [3], in experiment [5], in experiment [6] and in [7] was inactive. For the same compound, the result with TIMP1, TIMP1 (gene 7076) was inactive. For the same compound, in experiment [4], the AC50 was 0.717 µM (active).

Turning to `CC(C)=CCC/C(C)=C/CO`, the call in experiment [1], in experiment [2], in experiment [3], in [4], in experiment [8] and in experiment [6] was inactive. In addition, the outcome was “inactive” in [7]; “inactive” with TIMP1, TIMP1 (gene 7076); “inactive” in [9].

Regarding `Cc1ccc(N)cc1O`, the call in [1], in experiment [2], in experiment [3], in experiment [4], in [6] and in [7] was inactive. Besides, the compound was classed as inactive in the experiment with TIMP1, TIMP1 (gene 7076).

In the case of `CC(C)CCO`, the result in experiment [1], in experiment [2], in experiment [3], in [4], in [6] and in experiment [7] was inactive. Also, the outcome in the experiment with TIMP1, TIMP1 (gene 7076) is “inactive”; in experiment [9], “inactive”.

In the case of `CC(=O)OC[C@H]1O[C@@](COC(C)=O)(O[C@H]2O[C@H](COC(C)=O)[C@@H](OC(C)=O)[C@H](OC(C)=O)[C@H]2OC(C)=O)[C@@H](OC(C)=O)[C@@H]1OC(C)=O`, the outcome in [1], in experiment [2], in [3], in experiment [4], in experiment [6] and in experiment [7] was inactive. In addition, the outcome in the experiment with TIMP1, TIMP1 (gene 7076) was inactive.

Take `Cc1ccc(O)cc1`: the outcome in experiment [1], in experiment [2], in experiment [3], in [4], in experiment [6] and in [7] was inactive. Besides, the result with TIMP1, TIMP1 (gene 7076) was inactive.

On to `Cc1c(-c2cccnc2)c2ccccc2n1CCCCC(=O)O`, for which the call in [1], in [2], in experiment [3], in experiment [4], in experiment [8] and in experiment [6] was inactive. In addition, the outcome in experiment [7] is “inactive”; with TIMP1, TIMP1 (gene 7076), “inactive”; in experiment [9], “inactive”.
